These results are taken from PubChem BioAssay (EPA / NIEHS).

In general, AC50 refers to the midpoint of the concentration-response curve, whichever way the signal moves.

Active and inactive are the calls of the source. Rule for the calls: active = hit-call score of the fitted dose curve at least 0.9, where 1 is the maximum; inactive = score below 0.9.

Test [1] is described as follows: APR_HepG2_P-H2AX_72hr: Apredica 72-hour HepG2 Assay for H2AX Phosphorylation (AID 2282916).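 Note: phospho-histone H2A.x immunostain intensity per cell marking DNA damage.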 The conditions noted are these: imaging, actives raise or lower the signal. The method in brief:
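Phospho-H2A.x imaging endpoint in HepG2 after 72 hr compound exposure (0.39–200 uM, duplicate wells). Activity derived by bidirectional curve fitting with DMSO as baseline.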

The nature of test [2]: APR_HepG2_MitoMembPot_72hr: Apredica 72-hour HepG2 Assay for Mitochondrial Membrane Potential (AID 2282917). The settings on record: imaging, actives raise or lower the signal. The method in brief: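 HepG2 cells dosed 72 hr with compound at 0.39–200 uM in duplicate, 0.5% v/v DMSO final. Mitochondria stained with 250 nM MitoTracker Red CMXRos for 30 min before formaldehyde fixation, imaged by high-content fluorescence; bidirectional fit versus DMSO.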

Test [3] can be described thus: APR_HepG2_MitoticArrest_72hr: Apredica 72-hour HepG2 Assay for Mitotic Arrest (AID 2282918). The settings on record: high-content imaging, actives raise or lower the signal. The method in brief: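 Read-out is phospho-histone H3 immunofluorescence with Hoechst nuclear segmentation, imaged at 20x. Human HepG2 liver cells received ten concentrations (0.39–200 uM, final DMSO 0.5% v/v) for 72 hr before fixation. Gain or loss of signal was fitted relative to DMSO.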

Test [4] in a line: APR_HepG2_MicrotubuleCSK_72hr: Apredica 72-hour HepG2 Assay for Microtubule CSK Stabilty (AID 2282919). The settings on record: HepG2 microtubule cytoskeleton, high-content imaging, actives raise or lower the signal. The method in brief:
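HepG2, 72 hr cmpd exposure, 0.39–200 uM (10 pts, duplicate), 0.5% DMSO. 3.7% formaldehyde fix, 0.5% Triton perm, anti-alpha-tubulin/Cy5 plus Hoechst. HCS fluorescence intensity; bidirectional fit vs DMSO baseline; taxol as positive control.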

The nature of test [5]: APR_HepG2_P-H2AX_24hr: Apredica 24-hour HepG2 Assay for H2AX Phosphorylation (AID 2282920). The settings on record: high-content imaging, actives raise or lower the signal. The method in brief:
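HepG2, 24 hr, cpd 0.39–200 uM (10 conc, duplicate), DMSO 0.5% v/v final. Fix 3.7% formaldehyde, Triton X-100 permeabilize, anti-phospho-H2A.x 1:200 + Hoechst 2 ug/mL. Imaged, bidirectional fit vs DMSO.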

The nature of test [6]: APR_HepG2_StressKinase_72hr: Apredica 72-hour HepG2 Assay for Stress Kinase (AID 2282921). The settings on record: HepG2 stress kinase (phospho-c-Jun) imaging, actives raise or lower the signal. In short, it runs like this: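 Stress kinase signal reflects nuclear phospho-c-Jun staining in fixed, permeabilized cells exposed 72 h to compound at 0.39–200 uM; DMSO-normalized, fitted for increases or decreases.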

The nature of test [7]: APR_HepG2_StressKinase_24hr: Apredica 24-hour HepG2 Assay for Stress Kinase (AID 2282922). The conditions noted are these: HepG2 stress kinase (phospho-c-Jun) imaging, actives raise or lower the signal. The method in brief:
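Read-out: phospho-c-Jun immunofluorescence (Cy3 secondary) quantified by high-content imaging at 20x, nuclei defined by Hoechst 33342. Human HepG2 liver cells dosed 24 hr, 0.39–200 uM, DMSO 0.5% v/v; gain or loss of signal fitted relative to DMSO.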

A short description of test [8]: APR_HepG2_p53Act_72hr: Apredica 72-hour HepG2 Assay for p53 Activation (AID 2282923).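 Note: average cellular p53 protein immunofluorescence intensity in HepG2 cells.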 The settings on record: high-content imaging, actives raise or lower the signal. The method in brief: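 Fixed-cell p53 staining (sheep primary, Cy5 secondary) measured by fluorescence imaging following 72 hr treatment at 0.39–200 uM in 0.5% DMSO; DMSO served as negative control and baseline.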

The nature of test [9]: APR_HepG2_MitoMass_72hr: Apredica 72-hour HepG2 Assay for Mitochondrial Mass (AID 2282924).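 Note: MitoTracker Red CMXRos stain intensity per cell imaged as mitochondrial mass.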 The settings on record: high-content imaging, actives raise or lower the signal. The method in brief: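 Read-out: MitoTracker Red fluorescence intensity from automated imaging (20x, six fields per well) in human HepG2 liver cells. Dosing ran 72 hr, 0.39–200 uM, 0.5% DMSO; bidirectional curve fitting versus DMSO baseline.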

Test [10] is described as follows: APR_HepG2_NuclearSize_72hr: Apredica 72-hour HepG2 Assay for Nuclear Size (AID 2282925). The settings on record: high-content imaging, actives raise or lower the signal. In short, it runs like this:
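Read-out: nuclear diameter from Hoechst 33342 images (ArrayScan, 20x, six fields/well), via cell-cycle image analysis. HepG2 were dosed 0.39–200 uM for 72 hr in 0.5% DMSO. Bidirectional fit relative to DMSO.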

As for `CCCN(C1CCN(C(=O)C2CCNCC2)CC1)[C@@H]1CCc2ccc(OC)cc2C1`, the AC50 in test [1] was 64 µM (active); in test [3] it was 53 µM (active); in test [5], 80.8 µM (active); in test [8], 68.9 µM (active); in test [9], 111 µM (active). The compound was classed as inactive in test [2], in test [4], in test [6], in [7] and in [10].
Regarding `CCc1cc(SCc2sc(-c3ccc(C(F)(F)F)cc3)nc2CN2CCN(c3ccc(OC)cc3)CC2)ccc1OCC(=O)O`, the AC50 in test [1] is 48 µM (active); in test [2] it was 116 µM (active); in [3], 45 µM (active); in [5], 54.5 µM (active); in test [8], 59 µM (active); in test [9], 33.2 µM (active). Besides, the result in [4], in [6], in [7] and in test [10] was inactive.
Turning to `CNS(=O)(=O)c1cc(C(=O)N2CCC(CCN3C4CCC3CC(n3c(C)nc5ccccc53)C4)(c3cccc(F)c3)CC2)c(Cl)cc1F` (stereo not given), the AC50 in test [1] was 11.1 µM (active); in test [3] it was 10.3 µM (active); in test [4], 65.2 µM (active); in [5] it was 52.9 µM (active); in test [7], 54.4 µM (active). For the same compound, the compound was classed as inactive in test [2], in test [6], in test [8], in test [9] and in test [10].
`C1N2CN3CN1CN(C2)C3`: the outcome in test [1], in test [2], in [3], in test [4], in test [5] and in test [6] was inactive. The call in test [7], in test [8], in [9] and in [10] was inactive.
For `CCCC(=O)OCC`, the compound was called inactive in [1], in test [2], in [3], in test [4], in [5] and in test [6]. The compound was called inactive in [7], in test [8], in [9] and in test [10].
On to `Oc1ccc2c(c1)-c1ccccc1C2`, for which the AC50 in test [1] is 89 µM (active); in test [2], 106 µM (active); in test [3], 80.3 µM (active); in test [5] it was 117 µM (active); in [8], 47.7 µM (active). In addition, the compound was called inactive in test [4], in test [6], in test [7], in test [9] and in test [10].
Regarding `CC(=O)c1ccc2c(c1)[C@H](NC(=O)c1ccc(F)cc1)[C@@H](O)C(C)(C)O2`, the compound was called inactive in [1], in test [2], in [3], in test [4], in test [5] and in test [6]. Also, the result in [7], in [8], in test [9] and in [10] was inactive.
Regarding `Cn1c(=O)c2c(ncn2C)n(C)c1=O`, the outcome in [1], in [2], in [3], in test [4], in test [5] and in test [6] was inactive. The compound was classed as inactive in test [7], in test [8], in test [9] and in test [10].
`COCCOCCOCCOC`: the call in test [1], in [2], in [3], in test [4], in test [5] and in test [6] was inactive. The call in [7], in [8], in [9] and in test [10] was inactive.
As for `C=CCCCCCCCCC(=O)O`, the outcome in test [1], in test [2], in test [3], in [4], in [5] and in [6] was inactive. For the same compound, the compound was called inactive in [7], in test [8], in test [9] and in [10].
On to `COC(=O)CC(=O)OC`, for which the compound was called inactive in test [1], in test [2], in test [3], in [4], in test [5] and in [6]. The result in [7], in [8], in [9] and in [10] was inactive.
As to `CCNc1ccccc1`, the outcome in [1], in test [2], in test [3], in [4], in test [5] and in test [6] was inactive. For the same compound, the result in [7], in [8], in test [9] and in test [10] was inactive.
Turning to `CCOCCOCCOCCO`, the compound was called inactive in test [1], in test [2], in test [3], in test [4], in [5] and in [6]. Moreover, the compound was classed as inactive in test [7], in [8], in test [9] and in test [10].
With `CCOC(=O)CC(CC(=O)OCC)(OC(C)=O)C(=O)OCC`, the compound was called inactive in test [1], in test [2], in test [3], in test [4], in [5] and in test [6]. Further, the call in test [7], in [8], in test [9] and in [10] was inactive.
